Experimental data: PubChem BioAssay AID1159580 (chemical genetic matrix, 2015)
The campaign covered roughly 5,500 compounds. About 2,000 (36%) were called active. About 18% were inconclusive and are not listed. Cut-off read from the data, not from the text of the source: active = normalized growth mostly below about 0.91 (no sharp cut-off); inconclusive = no clear call, values can overlap the other calls; inactive = mostly above about 0.92. Some of the results follow.

Experiment: chemical genetic growth profiling, strain panel (AID 1159580);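 note: tested at 20 µM; growth read once vehicle control cultures reached saturation at 30 °C; 1 = growth at the plate median or of vehicle wells; lower values mean less growth of the strain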
Conditions: growth OD
[1] = S. cerevisiae deletion strains, locus YHR030C, strain SLT2, stronger effect = lower value
[2] = S. cerevisiae deletion strains, locus YHR079C, strain IRE1, stronger effect = lower value
[3] = S. cerevisiae deletion strains, locus YJL095W, strain BCK1, stronger effect = lower value
[4] = S. cerevisiae deletion strains, locus YJR066W, strain TOR1, stronger effect = lower value
[5] = S. cerevisiae deletion strains, locus YLR113W, strain HOG1, stronger effect = lower value
[6] = S. cerevisiae deletion strains, locus YNL183C, strain NPR1, stronger effect = lower value
[7] = S. cerevisiae deletion strains, locus YOR231W, strain MKK1, stronger effect = lower value
[8] = S. cerevisiae deletion strains, locus YPL256C, strain CLN2, stronger effect = lower value
[9] = S. cerevisiae deletion strains, locus YDL101C, strain DUN1, stronger effect = lower value

Measured: normalized growth

O=C1CN=C(c2ccccc2Cl)c2cc([N+](=O)[O-])ccc2N1
inactive: [1] 0.869 | [2] 0.965 | [3] 0.981 | [4] 0.945 | [5] 0.963 | [6] 0.9 | [7] 0.962 | [8] 0.924

O=[N+]([O-])c1cccc(-c2csc(Nc3ccccc3Cl)n2)c1
inactive: S. cerevisiae deletion strains, locus YAL013W, strain DEP1, stronger effect = lower value 0.94 | S. cerevisiae deletion strains, locus YBR229C, strain ROT2, stronger effect = lower value 0.966 | [9] 0.978 | S. cerevisiae deletion strains, locus YDR150W, strain NUM1, stronger effect = lower value 0.934 | S. cerevisiae deletion strains, locus YEL061C, strain CIN8, stronger effect = lower value 0.929 | S. cerevisiae deletion strains, locus YGR078C, strain PAC10, stronger effect = lower value 0.938 | S. cerevisiae deletion strains, locus YGR229C, strain SMI1, stronger effect = lower value 0.959 | S. cerevisiae deletion strains, locus YHR087W, strain rtc3, stronger effect = lower value 0.955 | S. cerevisiae deletion strains, locus YJL187C, strain SWE1, stronger effect = lower value 1.01 | S. cerevisiae deletion strains, locus YJR043C, strain POL32, stronger effect = lower value 0.979 | S. cerevisiae deletion strains, locus YLR058C, strain SHM2 (second series), stronger effect = lower value 0.964 | S. cerevisiae deletion strains, locus YMR219W, strain ESC1, stronger effect = lower value 0.964 | S. cerevisiae deletion strains, locus YMR263W, strain SAP30, stronger effect = lower value 0.945 | S. cerevisiae deletion strains, locus YNL153C, strain GIM3, stronger effect = lower value 0.972 | S. cerevisiae deletion strains, locus YNL322C, strain KRE1, stronger effect = lower value 0.977 | S. cerevisiae deletion strains, locus YPR135W, strain CTF4, stronger effect = lower value 0.795 | S. cerevisiae strains, strain wild type, stronger effect = lower value 0.915
active: [1] 0.418 | S. cerevisiae deletion strains, locus YJR075W, strain HOC1, stronger effect = lower value 0.88 | S. cerevisiae deletion strains, locus YKL190W, strain CNB1, stronger effect = lower value 0.907 | S. cerevisiae deletion strains, locus YLR039C, strain RIC1, stronger effect = lower value 0.6 | S. cerevisiae deletion strains, locus YLR085C, strain ARP6, stronger effect = lower value 0.571 | S. cerevisiae deletion strains, locus YLR262C, strain YPT6, stronger effect = lower value 0.727 | S. cerevisiae deletion strains, locus YML094W, strain GIM5, stronger effect = lower value 0.818 | S. cerevisiae deletion strains, locus YNL298W, strain CLA4 (second series), stronger effect = lower value 0.82 | S. cerevisiae deletion strains, locus YNR030W, strain Alg12, stronger effect = lower value 0.811 | S. cerevisiae deletion strains, locus YOL006C, strain TOP1, stronger effect = lower value 0.638 | S. cerevisiae deletion strains, locus YPL055C, strain LGE1, stronger effect = lower value 0.715 | S. cerevisiae deletion strains, locus YPL241C, strain CIN2, stronger effect = lower value 0.82

O=[N+]([O-])c1ccc(-c2csc(Nc3ccncc3)n2)cc1
inactive: S. cerevisiae deletion strains, locus YAR019C, strain CDC15, stronger effect = lower value 0.995 | S. cerevisiae deletion strains, locus YBL105C, strain PKC1, stronger effect = lower value 0.978 | S. cerevisiae deletion strains, locus YBR135W, strain CKS1, stronger effect = lower value 0.982 | S. cerevisiae deletion strains, locus YBR136W, strain MEC1, stronger effect = lower value 0.996 | S. cerevisiae deletion strains, locus YBR160W, strain CDC28, stronger effect = lower value 0.989 | S. cerevisiae deletion strains, locus YDL017W, strain CDC7, stronger effect = lower value 0.99 | S. cerevisiae deletion strains, locus YDL028C, strain MPS1, stronger effect = lower value 0.998 | [9] 0.99 | S. cerevisiae deletion strains, locus YDL108W, strain KIN28, stronger effect = lower value 0.979 | S. cerevisiae deletion strains, locus YDL132W, strain cdc53, stronger effect = lower value 0.982 | S. cerevisiae deletion strains, locus YDL214C, strain PRR2, stronger effect = lower value 0.941 | S. cerevisiae deletion strains, locus YDR052C, strain DBF4, stronger effect = lower value 0.992 | S. cerevisiae deletion strains, locus YDR054C, strain cdc34, stronger effect = lower value 0.977 | S. cerevisiae deletion strains, locus YDR226W, strain ADK1, stronger effect = lower value 0.985 | S. cerevisiae deletion strains, locus YDR477W, strain SNF1, stronger effect = lower value 0.992 | S. cerevisiae deletion strains, locus YER123W, strain YCK3, stronger effect = lower value 0.982 | S. cerevisiae deletion strains, locus YER133W, strain GLC7, stronger effect = lower value 0.987 | S. cerevisiae deletion strains, locus YFL009W, strain cdc4, stronger effect = lower value 0.981 | S. cerevisiae deletion strains, locus YFL029C, strain CAK1, stronger effect = lower value 1.01 | S. cerevisiae deletion strains, locus YFR003C, strain YPI1, stronger effect = lower value 0.98 | S. cerevisiae deletion strains, locus YFR019W, strain FAB1, stronger effect = lower value 0.984 | S. cerevisiae deletion strains, locus YFR028C, strain CDC14, stronger effect = lower value 0.996 | S. cerevisiae deletion strains, locus YGR040W, strain KSS1, stronger effect = lower value 0.978 | S. cerevisiae deletion strains, locus YGR052W, strain FMP48, stronger effect = lower value 1.01 | S. cerevisiae deletion strains, locus YGR092W, strain DBF2, stronger effect = lower value 0.908 | [1] 1 | [2] 1.01 | S. cerevisiae deletion strains, locus YHR082C, strain KSP1, stronger effect = lower value 1.08 | S. cerevisiae deletion strains, locus YHR205W, strain SCH9, stronger effect = lower value 0.923 | S. cerevisiae deletion strains, locus YIL147C, strain SLN1, stronger effect = lower value 0.991 | [3] 1.03 | S. cerevisiae deletion strains, locus YJL128C, strain PBS2, stronger effect = lower value 0.943 | S. cerevisiae deletion strains, locus YJL157C, strain FAR1, stronger effect = lower value 0.996 | S. cerevisiae deletion strains, locus YJR016C, strain ILV3, stronger effect = lower value 0.978 | S. cerevisiae deletion strains, locus YJR066W, strain TOR1 (second series), stronger effect = lower value 0.991 | [4] 0.968 | S. cerevisiae deletion strains, locus YKL048C, strain ELM1, stronger effect = lower value 0.976 | S. cerevisiae deletion strains, locus YKL067W, strain YNK1, stronger effect = lower value 0.941 | S. cerevisiae deletion strains, locus YKL101W, strain HSL1, stronger effect = lower value 0.98 | S. cerevisiae deletion strains, locus YKL193C, strain SDS22, stronger effect = lower value 0.988 | S. cerevisiae deletion strains, locus YKL203C, strain TOR2, stronger effect = lower value 1.07 | [5] 0.981 | S. cerevisiae deletion strains, locus YLR133W, strain CKI1, stronger effect = lower value 0.976 | S. cerevisiae deletion strains, locus YLR403W, strain SFP1, stronger effect = lower value 1.01 | S. cerevisiae deletion strains, locus YML070W, strain DAK1, stronger effect = lower value 0.991 | S. cerevisiae deletion strains, locus YMR001C, strain CDC5, stronger effect = lower value 0.993 | S. cerevisiae deletion strains, locus YMR205C, strain PFK2 (second series), stronger effect = lower value 0.973 | S. cerevisiae deletion strains, locus YMR277W, strain FCP1, stronger effect = lower value 0.989 | S. cerevisiae deletion strains, locus YNL006W, strain LST8, stronger effect = lower value 0.994 | S. cerevisiae deletion strains, locus YNL020C, strain ARK1, stronger effect = lower value 0.975 | S. cerevisiae deletion strains, locus YNL161W, strain CBK1, stronger effect = lower value 0.994 | [6] 1.02 | S. cerevisiae deletion strains, locus YNL207W, strain RIO2, stronger effect = lower value 0.984 | S. cerevisiae deletion strains, locus YNL222W, strain SSU72, stronger effect = lower value 0.996 | S. cerevisiae deletion strains, locus YNL307C, strain MCK1 (second series), stronger effect = lower value 0.976 | S. cerevisiae deletion strains, locus YOL078W, strain AVO1, stronger effect = lower value 0.986 | S. cerevisiae deletion strains, locus YOL136C, strain PFK27, stronger effect = lower value 0.979 | S. cerevisiae deletion strains, locus YOR061W, strain CKA2, stronger effect = lower value 0.957 | S. cerevisiae deletion strains, locus YOR119C, strain RIO1, stronger effect = lower value 1.01 | [7] 0.97 | S. cerevisiae deletion strains, locus YOR329C, strain SCD5, stronger effect = lower value 0.992 | S. cerevisiae deletion strains, locus YPL031C, strain PHO85, stronger effect = lower value 0.98 | S. cerevisiae deletion strains, locus YPL153C, strain RAD53, stronger effect = lower value 1 | S. cerevisiae deletion strains, locus YPL204W, strain HRR25, stronger effect = lower value 0.982 | S. cerevisiae deletion strains, locus YPL209C, strain IPL1, stronger effect = lower value 0.991 | [8] 1.03 | S. cerevisiae deletion strains, locus YPR025C, strain CCL1, stronger effect = lower value 0.985 | S. cerevisiae deletion strains, locus YPR106W, strain ISR1, stronger effect = lower value 0.98 | S. cerevisiae deletion strains, locus YPR111W, strain DBF20, stronger effect = lower value 0.969 | S. cerevisiae deletion strains, strain NNK1, stronger effect = lower value 0.996 | S. cerevisiae deletion strains, strain TSCII, stronger effect = lower value 1
